Rows were chosen to be rich in hits. Some 1.3% of all compounds tested hit in one or more screens of this group.
IDE act: human IDE activators in live cells, primary screen, fluorescence polarization, HEK cells, FAbeta-B substrate; Insulin-degrading enzyme (Homo sapiens), P14735; FAbeta-B cleavage; 0% vehicle, 100% cell-free pure enzyme wells; activation, % at 5.96 µM; 0.073% of 340,000 active; AID 493087, 2011;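 active = activation above the mean of all tested compounds plus 3 SD, set per screening campaign, cut at about 17% in these data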
IDE inh: human IDE inhibitors in live cells, primary screen, fluorescence polarization, HEK cells, FAbetaB substrate. AID 434962, 2010. 0.41% of 320,000 active. FAbetaB cleavage. inhibition, % at 5.59 µM;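 active = percent inhibition above the average of all tested compounds plus 3 SD, set per screening campaign, cut at about 16% in these data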;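 note: IDE supplied by intact live HEK cells; FP after avidin binding of uncleaved biotin substrate so inhibition keeps polarization high; 0% = DMSO wells and 100% = 60 µM reference IDE inhibitor Ii1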
PKA-R2B act: activators of PKA-R2B holoenzyme, primary screen, biochemical, fluorescence polarization, Cy5-IP20, human; activation, % at 11.4 µM; PKA-R2B holoenzyme dissociation; R2B truncated from residue 108, S112A mutant; 0% DMSO only, 100% 113 µM cGMP; 0.079% of 340,000 active; AID 504700, 2011;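 active = activation above a cutoff set at the mean over all compounds plus 3 SD, cut at about 18% in these data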;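 note: higher means more holoenzyme dissociation and a rise in polarization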
PKA-R1A act: activators of PKA-R1A holoenzyme, primary screen, biochemical, fluorescence polarization, Cy5-IP20, bovine R1A, mouse PKAc; activation, % at 11.4 µM; cAMP-dependent protein kinase type I-alpha regulatory subunit (Bos taurus) + …; PKA-R1A dissociation; scaled: DMSO 0%, 113 µM cGMP 100%; 0.083% of 340,000 active; AID 504707, 2011;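 active = percent activation above the mean of all tested compounds plus 3 SD, cut at about 19% in these data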;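 note: higher means more PKAc released from R1A so a rise in polarization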
E coli Lon inh: inhibitors of E. coli Lon protease, primary screen, biochemical, fluorescence polarization; P0A9M0; purified E. coli Lon protease; inhibition, % at 7.94 µM; 0.42% of 360,000 active; AID 602123, 2011; in the data active = inhibition above about 13%, passing the limit was not always enough;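 note: 0% = enzyme with probe and DMSO and 100% = no enzyme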
Rin1 Abl inh: inhibitors of Rin1-Abl protein binding, primary screen, biochemical, TR-FRET | Tyrosine-protein kinase ABL1 (Homo sapiens) + Ras and Rab interactor 1 (Homo sapiens), … | inhibition, % at 7.35 µM | 0.4% of 360,000 active; in the data active = inhibition above about 5%, passing the limit was not always enough
E coli Lon conf: E. coli Lon protease inhibitor retest, confirmation, biochemical, fluorescence polarization. shares compounds with E coli Lon inh. purified E. coli Lon. inhibition, % at 7.94 µM. 31% of 1,400 active; in the data active = inhibition above about 16%;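 note: 0% = enzyme with probe and DMSO and 100% = no enzyme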
Starred values were filed as active, the others as inactive; nt = not tested or not shown.

SMILES | IDE act | IDE inh | PKA-R2B act | PKA-R1A act | E coli Lon inh | Rin1 Abl inh | E coli Lon conf
CCCCC(=O)NC(=S)NNS(=O)(=O)c1ccccc1 | -8 | 3 | -1 | -3 | 20* | -4 | -97
O=C1CCCN1c1ccc(S(=O)(=O)N2CCC(c3ccccc3)CC2)cc1 | 4 | -1 | -22 | -9 | -1 | 2 | nt
CCN1C(=O)CS/C1=C(\C#N)S(=O)(=O)c1ccccc1 | -8 | 4 | -6 | -15 | -40 | -3 | nt
Cc1c(C(=O)NCCNc2ncc(C(F)(F)F)cc2Cl)cccc1[N+](=O)[O-] | 0 | 5 | -23 | -4 | 3 | 2 | nt
CC(=O)OCC1OC(n2ccc(=O)[nH]c2=O)C(O)C1O (stereo unspecified) | 0 | 0 | -10 | -5 | -6 | 1 | nt
O=C(COC(=O)Cc1ccc(Cl)cc1)NCc1ccc(Cl)cc1 | nt | nt | 4 | -8 | -3 | 4 | nt
O=C(c1ccc(N2C(=O)C3CC=C(Cl)CC3C2=O)cc1)N1CCOCC1 (stereo unspecified) | 2 | 0 | -8 | -4 | -2 | -1 | nt
CC1=NN(C(=S)Nc2ccccc2)C(c2ccccc2)C1 (stereo unspecified) | 3 | 2 | -14 | -6 | 84* | -2 | 9
CC1(C)CC(=O)C2=C(C1)Nc1ccccc1NC2c1ccc2c(c1)OCO2 (stereo unspecified) | -1 | 1 | 0 | 1 | 36* | -3 | 16*
CN(C)c1ccc2nc3ccc(=O)cc-3sc2c1 | nt | nt | -15 | -10 | 40* | 14* | 44*
O=C(N/N=C/c1c[nH]c2ccccc12)c1cccc(Cl)c1 | 0 | 5 | -4 | 4 | 0 | 2 | nt
CCOc1ccccc1OCC(=O)NN=C1CCCC(=O)C1 | 5 | 2 | -14 | 2 | 36* | 1 | 4
COc1ccccc1C(=O)NCCn1ccc2ccccc21 | 5 | -2 | -7 | -8 | 16* | 1 | 10
CCN1CC=C2C(C1)C(c1ccc(Cl)s1)C(C#N)=C(N)C2(C#N)C#N (stereo unspecified) | -1 | 10 | -5 | -9 | 81* | 0 | 0
CCC(c1nnnn1CCOC)N1CCN(c2nc3ccccc3s2)CC1 (stereo unspecified) | 2 | 1 | 0 | 8 | -3 | 2 | nt
CCCCCCn1c(=O)[nH]c2nc3cc(N)c(C)cc3nc2c1=O | -71 | nt | 4 | 9 | 116* | -18 | 49*
Cc1ccc(NC(=O)COc2ccccc2C(N)=O)cc1S(=O)(=O)N1CCCCCC1 | 0 | -2 | 1 | 1 | 22* | 0 | 1
COCCCNC1=C(Cl)C(=O)c2ccccc2C1=O | 1 | -1 | -4 | 2 | 7 | -12 | nt
CC(C(=O)NCC1CCCO1)n1cc([N+](=O)[O-])cn1 (stereo unspecified) | 0 | -4 | -10 | -3 | -3 | -1 | nt
O=c1[nH]c(=S)[nH]c2c1C(c1ccc(Br)cc1)c1c([nH]c(=S)[nH]c1=O)O2 | -2 | 7 | 4 | 9 | 32* | 2 | -49
O=C(N/N=C/c1ccccc1)C(=O)N/N=C/c1ccccc1 | 1 | 2 | 8 | -5 | 20* | 3 | 3
CN(C)CCN1CCN(C2CN(C3CCCC3)S(=O)(=O)C2)CC1 (stereo unspecified) | nt | nt | nt | nt | -9 | 0 | nt
Cc1cc2cc(CNC(=S)Nc3ccc(OC(F)F)cc3)ccc2n1C | 11 | -3 | 4 | -9 | 15* | 0 | 1
O=C(CC12CC3CC(CC(Br)(C3)C1)C2)Nc1cccc(S(=O)(=O)NC2=NCCC2)c1 | 1 | 0 | -5 | -8 | 16* | -2 | 2
CN(C)/C=C1\C=C2C(=O)c3ccccc3N2C1=O | 46* | 12 | 5 | -2 | 93* | -142 | -123
SMILES | IDE act | IDE inh | PKA-R2B act | PKA-R1A act | E coli Lon inh | Rin1 Abl inh | E coli Lon conf
Cc1ccc(NC2CCCN(C(=O)CCC(=O)c3ccccc3)C2)cc1C (stereo unspecified) | 0 | nt | -1 | 4 | 3 | 1 | nt
Cc1nc2ccc(C(=O)NCc3ccc4c(c3)OCO4)cc2s1 | -3 | 1 | 6 | -4 | 3 | 1 | nt
Cc1cccc(C(=O)N/N=C/c2ccccn2)c1 | 3 | 5 | 1 | 5 | 7 | 1 | nt
CCn1c2ccccc2c2cc(NS(=O)(=O)c3ccccc3C)ccc21 | 4 | -10 | -13 | -6 | 14* | -3 | -4
COC(=O)c1cc(NS(=O)(=O)c2cccs2)cc(NS(=O)(=O)c2cccs2)c1 | 4 | nt | 5 | 5 | 125* | 0 | 16
COc1cc(/C=C(\C#N)C(=O)NCC2CCCO2)ccc1OC(C)C (stereo unspecified) | 1 | -2 | 7 | -3 | 7 | -1 | nt
O=C(CN1CCN(S(=O)(=O)c2ccc(Cl)cc2)CC1)NC(=O)NC1CCCCC1 | 4 | 6 | 2 | -10 | 0 | 3 | nt
CCCCc1nc(NCCNC(=O)c2ccccc2)c(C#N)c2c1CSC(C)(C)C2 | -4 | 4 | -1 | -14 | 12* | 1 | -1
COc1ccc(CCNC(=O)CN(Cc2ccc(Cl)cc2)S(C)(=O)=O)cc1OC | -1 | -6 | 8 | 14 | -13 | 0 | nt
O=C(Cc1c(F)cccc1Cl)Nc1ccccc1-c1ccccc1 | 5 | 2 | -4 | 13 | 20* | -1 | -26
Cc1cc(C)nc(SCc2ccc(C(=O)N/N=C3\CCCC(=O)C3)cc2)n1 | -5 | 6 | -6 | -5 | 23* | 3 | -10
O=S(=O)([N-]c1nc2ccccc2nc1-[n+]1ccc(-c2ccncc2)cc1)c1ccccc1 | 7 | -4 | -4 | 1 | 47* | -2 | 131*

Source: PubChem (The Scripps Research Institute Molecular Screening Center)
